# Laboratory results from PubChem BioAssay (NCATS).
# Several values for one entry are separate records, joined by “and”; a condition that tells them apart may be missing. Equal entries are not always repeated. Inconclusive results are not listed. Values without a mark were called inactive. Activity calls are given as the source filed them. Calls follow the shape of the dose curve; as a rule, active = well fitted curve in the direction sought with a large enough effect; inconclusive = small, poorly fitted or top-dose-only effect, or another doubt; inactive = no such curve, though single readings can be large; an effect the other way counts as inactive or inconclusive.
# Tests used:
# [1] = Viability qHTS for spleen associated tyrosine kinase inhibitor (SYKi) naive MV4-11 cells (AID 1963823); also: nearly all actives have a fitted effect of over 40% in size
# Method in brief: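 Compounds were dispensed acoustically onto plates, MV4-11 cells (SYKi-naive) added at 500 per well, and plates incubated 72 hr at 37 C. CellTiter-Glo was added and luminescence measured after 10 min.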
# [2] = Viability qHTS for spleen associated tyrosine kinase inhibitor (SYKi) drug resistant MV4-11 cells (AID 1963824); also: nearly all actives have a fitted effect of over 35% in size
# Method in brief: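 SYK-inhibitor-resistant MV4-11 AML cells were seeded at 500 per well onto compound and cultured 72 hours (37 °C, 5% CO2). CellTiter-Glo was then added, and after 10 min at room temperature, luminescence gave viability.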
# [3] = Cellular viability qHTS for adrenocortical cancer (ACC) cell line SW-13 (AID 1963989); details: SW-13 ACC cells viability, CellTiter-Glo, 48 h; activity (max response): hits give low values; also: nearly all actives have a fitted effect of over 65% in size;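 as to activity (max response): cells grown in serum-free medium with ITS supplement; % is scaled to controls: 0 for no effect and ±100 for the full control effect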
# Method in brief: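 SW-13 cells in ITS-supplemented serum-free DMEM were plated overnight, then exposed for 48 h at 37C to compound titrations (up to 46 uM final). Viability was read by CellTiter-Glo luminescence; four-parameter logistic fits gave IC50 and efficacy.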
# [4] = Cellular viability qHTS for adrenocortical cancer (ACC) cell line NCI-H295R (AID 1963990); also: nearly all actives have a fitted effect of over 60% in size
# Method in brief: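 Luminescent ATP read-out (CellTiter-Glo, 20 min RT) after 48 h drug exposure of NCI-H295R cells; a titration up to 46 uM final. Data normalized to doxorubicin (100% inhibition) and DMSO (0%); 4-parameter fit gives IC50, max response.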
# Potency is read from the fitted curve at half-maximal effect.
Structure (SMILES),Potency [1],Potency [2],activity (max response) [3],Potency [4],Potency [3]
O=C(CCc1ccc(O)cc1)c1c(O)cc(O)cc1O[C@@H]1O[C@H](CO)[C@@H](O)[C@H](O)[C@H]1O,inactive,inactive,0.618%,inactive,
O=C1Nc2ccc(Cl)cc2[C@@](C#CC2CC2)(C(F)(F)F)O1,16.6 µM (active) and 5.17 µM (active),13.2 µM (active) and 5.8 µM (active),,22.4 µM (active),18.4 µM (active) and 25.1 µM (active)
CCCCCCCCCCCCCCCC[N+](C)(C)CCN(Cc1ccc(OC)cc1)c1ncccn1,2660 nM (active),2.11 µM (active),,16.4 µM (active),20.6 µM (active)
C[C@]12CC[C@@H]3c4ccc(O)cc4CC[C@H]3[C@@H]1CC[C@@H]2OC(=O)CCC1CCCC1,inactive,inactive,5.6%,inactive,
COc1cc(C(N)=O)ccc1NC(=O)[C@@H]1N[C@@H](CC(C)(C)C)[C@@]2(C(=O)Nc3cc(Cl)ccc32)[C@H]1c1cccc(Cl)c1F,5900 nM (active),4.68 µM (active),,11.2 µM (active),15.8 µM (active)
CCCCCCCCCCCCCCCC[n+]1ccccc1,668 nM (active),0.668 µM (active),,5.8 µM (active),3.66 µM (active)
CCN(c1cc(C#CCN2CCOCC2)cc(C(=O)NCc2c(C)cc(C)[nH]c2=O)c1C)C1CCC(N(C)CCOC)CC1 (stereo unspecified),inactive,inactive,7.49%,inactive,
CCCN1CCCC[C@H]1C(=O)Nc1c(C)cccc1C,inactive,inactive,4.43%,inactive,
CC(C)N(CCC(=O)c1ccc2ccccc2c1)Cc1ccccc1,2350 nM (active),2.95 µM (active) and 1.84 µM (active),-18.6%,14.1 µM (active),
COc1ccc(Cl)cc1C(=O)NCCc1ccc(S(=O)(=O)NC(=O)NC2CCCCC2)cc1,inactive,inactive,-4.38%,inactive,
CC1(C)O[C@@H]2C[C@H]3[C@@H]4C[C@H](F)C5=CC(=O)C=C[C@]5(C)[C@@]4(F)[C@@H](O)C[C@]3(C)[C@]2(C(=O)CO)O1,inactive,20.9 µM (active),-5.78% and 9.51%,inactive,
COc1cccc(Nc2ncnn3ccc(CN4CC[C@@H](N)[C@H](O)C4)c23)c1,41.1 nM (active),0.184 µM (active),,inactive,0.316 µM (active)
CNCc1ccc(-c2cc(-c3nc(-c4ccc(S(=O)(=O)C(C)C)cc4)cnc3N)on2)cc1,259 nM (active),0.326 µM (active),,0.316 µM (active),3.98 µM (active)
CN(C)CCOc1ccc(/C(=C(/CCCl)c2ccccc2)c2ccccc2)cc1,14800 nM (active),13.2 µM (active),-6.2%,8.91 µM (active),
Fc1cccc(-n2cnc3c(NCc4nc5c(F)c(F)ccc5[nH]4)nc(N4CCOCC4)nc32)c1,59 nM (active),0.186 µM (active),,0.447 µM (active),0.112 µM (active)
Nc1ccc(C(=O)NCC(=O)O)cc1,inactive,inactive,-9.96%,inactive,
CC(/C=C/[C@@H]1C[C@]1(C)c1ccc2c(c1)C(C)(C)CCC2(C)C)=C\C(=O)O,66.1 nM (active),0.468 µM (active),-5.24%,inactive,
COc1ccc(-c2oc3ncnc(N)c3c2-c2ccc(NC(=O)Nc3cc(C(F)(F)F)ccc3F)cc2)cc1,41.1 nM (active) and 66.1 nM (active),103 nM (active) and 166 nM (active),0.756%,inactive,
CCCCNC(=O)NS(=O)(=O)c1ccc(C)cc1,inactive,inactive,2.87%,inactive,
C[C@H]1[C@H](C)CC[C@]2(C(=O)O)CC[C@]3(C)C(=CC[C@@H]4[C@@]5(C)CC[C@H](O)C(C)(C)[C@@H]5CC[C@]43C)[C@H]12,23500 nM (active),20.9 µM (active),-4.55%,inactive,

Structure (SMILES),Potency [1],Potency [2],activity (max response) [3],Potency [4],Potency [3]
Cc1nc2cccc(N)c2c(=O)n1C1CCC(=O)NC1=O (stereo unspecified),209 nM (active),inactive,3.79%,inactive,
O=C(CCl)Nc1cccc(NC2=NS(=O)(=O)c3ccccc32)c1,2630 nM (active),2.63 µM (active),,3.16 µM (active),8.91 µM (active)
CCN1C(=O)CNc2ncc(-c3ccc(-c4ncn[nH]4)nc3C)nc21,417 nM (active),0.742 µM (active),,10 µM (active),8.91 µM (active)
C[C@]12CC[C@@H]3c4ccc(O)cc4C[C@@H](CCCCCCCCCS(=O)CCCC(F)(F)C(F)(F)F)[C@H]3[C@@H]1CC[C@@H]2O (stereo partly specified),inactive,inactive,-10.5%,inactive,
CCOCCOC(=O)/C=C/c1ccc(OC)cc1,inactive,inactive,-3.52%,inactive,
CCCCCCCCCCC(CO)CCCCCCCC (stereo unspecified),inactive,inactive,0.379%,inactive,
C[N+](C)(C)CC[N+]1(C)Cc2c(Cl)c(Cl)c(Cl)c(Cl)c2C1,inactive,inactive,6.09%,inactive,
c1ccc(-c2ccc(CNc3nc(-c4ccccn4)nnc3-c3ccccc3)cc2)cc1,920 nM (active),1.03 µM (active),,17.8 µM (active),11.2 µM (active)
C[C@@H]1O[C@@H](OC[C@H]2O[C@@H](Oc3c(-c4ccc(O)c(O)c4)oc4cc(O)cc(O)c4c3=O)[C@H](O)[C@@H](O)[C@@H]2O)[C@H](O)[C@H](O)[C@H]1O,inactive,inactive,16.6%,inactive,
CC(C)N(CCCNC(=O)Nc1ccc(C(C)(C)C)cc1)C[C@H]1O[C@@H](n2cc(Br)c3c(N)ncnc32)[C@H](O)[C@@H]1O,4680 nM (active),18.4 µM (active) and 7.42 µM (active),,25.1 µM (active),28.2 µM (active)
CC(=O)c1cc2c(o1)C(=O)c1ccccc1C2=O,1180 nM (active),1.32 µM (active),,0.891 µM (active),3.16 µM (active)
Cc1ccccc1N=Nc1ccc(N=Nc2c(O)ccc3ccccc23)c(C)c1,inactive,inactive,15.2%,inactive,
CC(=O)N1CCC[C@H]1C(=O)N[C@@H](Cc1cnc[nH]1)C(=O)N[C@@H](CO)C(=O)N[C@@H](CS)C(=O)N[C@@H](CC(N)=O)C(N)=O,inactive,inactive,-17.6%,inactive,
CC(=O)N[C@H]1[C@H](O[C@@H]2c3ccc(c(Cl)c3)Oc3cc4cc(c3O[C@@H]3O[C@H](CO)[C@@H](O)[C@H](O)[C@H]3NC(=O)CCCCCCCC(C)C)Oc3ccc(cc3Cl)C[C@H]3NC(=O)[C@H](N)c5ccc(O)c(c5)Oc5cc(O)cc(c5)[C@H](NC3=O)C(=O)N[C@H]4C(=O)N[C@H]3C(=O)N[C@@H]2C(=O)N[C@@H](C(=O)O)c2cc(O)cc(O[C@H]4O[C@H](CO)[C@@H](O)[C@H](O)[C@@H]4O)c2-c2cc3ccc2O)O[C@H](CO)[C@@H](O)[C@@H]1O,inactive,inactive,11.6%,inactive,
Cc1nc(-c2cccnc2)sc1C(=O)Nc1ccccc1-c1cn2c(CN3CCOCC3)csc2n1,inactive,inactive,-5.59%,inactive,
C[C@@H]1C[C@H]2[C@@H]3C[C@H](F)C4=CC(=O)C=C[C@]4(C)[C@@]3(F)[C@@H](O)C[C@]2(C)[C@@]1(O)C(=O)CO,335 nM (active),2.11 µM (active),-1.7%,inactive,
C=CC(=O)Nc1cccc(Nc2nc(Nc3ccc(OCCOC)cc3)ncc2F)c1,468 nM (active),0.651 µM (active),,3.98 µM (active),15.8 µM (active)
CCCCN1C[C@H](O)[C@@H](O)[C@H](O)[C@H]1CO,inactive,inactive,-2.93%,inactive,
CCC[C@H](N[C@H]1CCc2cc(F)cc(F)c2C1)C(=O)Nc1cn(C(C)(C)CNCC(C)(C)C)cn1,8330 nM (active),9.2 µM (active) and 6.61 µM (active),,25.1 µM (active),14.1 µM (active)
